From PubChem BioAssay (NCI) come the findings set out here.

Some test systems named below: NCI-H23 lung; NCI-H226 lung; NCI-H322M lung; HOP-62 NSCLC; NCI-H460 lung; HOP-92 NSCLC; NCI-H522 lung; A549/ATCC NSCLC; 786-0 renal.
Experiment in all cases: NCI-60 one-dose screen, 48 h (100 = growth as untreated, 0 = no growth, -100 = all killed)
Common to all, as to details: 10 µM unless noted

About 83,000 compounds went through this panel and 20% of them were active in at least one assay; those are over-represented in the sample as a whole.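 How to read the values: 0–100, growth inhibition (40 = 60% inhibited); 0, no net growth; -100 to 0, cell death (-40 = 40% of starting cells died; -100 = all dead).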 A number with no mark means an inactive call. Activity calls are given as the source filed them. The calls were made as follows: active = growth percent below 10; inactive = the rest.

On to `CC(=O)OC[C@]12CC[C@@H]([C@@H](C)c3nnc(-c4ccncc4)o3)[C@@H]1[C@H]1CC[C@@H]3[C@@]4(C)CC[C@H](OC(C)=O)C(C)(C)[C@@H]4CC[C@@]3(C)[C@]1(C)CC2`, for which the growth in the test on NCI-H23 lung is 82%; with NCI-H226 lung, 60.6%; with NCI-H322M lung, 95.9%; in the test with HOP-62 NSCLC, 98.4%; in the test with NCI-H460 lung it was 58.6%; with HOP-92 NSCLC, 66.1%. Besides, the results for the growth in the test on NCI-H522 lung, with A549/ATCC NSCLC and with 786-0 renal were 76.2%, 62.5% and 80.4%, respectively.
In the case of `N[C@H]1CCC[C@@H]1NCCCCN1C(=O)c2cccc3cc([N+](=O)[O-])cc(c23)C1=O`, the growth with NCI-H23 lung is 47.7%; with NCI-H226 lung, 34.4%; in the test on NCI-H322M lung it was 53.4%; in the test with HOP-62 NSCLC, 38.4%; in the test with NCI-H460 lung, 13.7%; in the test with HOP-92 NSCLC it was 30.1%. Besides, the values for the growth with NCI-H522 lung, with A549/ATCC NSCLC and in the test with 786-0 renal were 38.4%, 27.6% and 31%, respectively.
In the case of `[2H]C([2H])([2H])Oc1ccc(F)cc1/C=C/C(=O)/C=C(O)/C=C/c1cc(F)ccc1OC([2H])([2H])[2H]`, the growth in the test with NCI-H23 lung is 88.9%; in the test with NCI-H226 lung, 105%; in the test on NCI-H322M lung, 107%; with HOP-62 NSCLC it was 91.9%; in the test with NCI-H460 lung it was 88.6%; in the test with HOP-92 NSCLC, 99.3%. For the same compound, the values for the growth in the test with NCI-H522 lung, in the test with A549/ATCC NSCLC and in the test with 786-0 renal were 74.4%, 93.7% and 99.7%, respectively.
Turning to `CC1CCN(C(=S)SCC(=O)NC(=O)c2ccccc2)CC1`, the growth with NCI-H23 lung is 102%; in the test on NCI-H226 lung, 109%; with NCI-H322M lung it was 105%; in the test on HOP-62 NSCLC, 96.7%; in the test on NCI-H460 lung, 110%; in the test on HOP-92 NSCLC, 107%. In addition, the growth in the test on NCI-H522 lung is 83.3%; in the test on A549/ATCC NSCLC, 105%; in the test on 786-0 renal, 103%.
In the case of `COc1ccc(C(=O)c2cc3c(N)c(C(=O)Nc4ccccc4)sc3nc2C)cc1`, the growth in the test on NCI-H23 lung is 36.1%; with NCI-H226 lung it was 65.3%; with NCI-H322M lung it was 63%; with HOP-62 NSCLC, 44.8%; in the test on NCI-H460 lung, 6.22% (active); in the test with HOP-92 NSCLC, 82.2%. For the same compound, the results for the growth in the test on NCI-H522 lung, with A549/ATCC NSCLC and in the test with 786-0 renal were 9.62% (active), 31.1% and 46.4%, respectively.
Take `CSc1nc(C)c([N+](=O)[O-])c(N)n1`: the growth is 101% in the test with NCI-H23 lung; 102% in the test on NCI-H226 lung; 93.7% in the test on NCI-H322M lung; 104% in the test on HOP-62 NSCLC; 104% in the test with NCI-H460 lung; 89.3% in the test with HOP-92 NSCLC. The values for the growth in the test on NCI-H522 lung, with A549/ATCC NSCLC and with 786-0 renal were 77.2%, 76.2% and 103%, respectively.
For the compound `COc1ccc(N2CCN(C(=O)c3sc4nc(C)c(Br)c(C)c4c3N)CC2)cc1`, the growth in the test on NCI-H23 lung is 99.4%; with NCI-H226 lung it was 74.2%; with NCI-H322M lung it was 88%; in the test with HOP-62 NSCLC, 80%; with NCI-H460 lung, 105%; in the test with HOP-92 NSCLC it was 88.9%. The growth is 89.2% with NCI-H522 lung, 91.1% with A549/ATCC NSCLC and 99.7% with 786-0 renal.
Regarding `Cc1ccc(/C=C(\C#N)n2nnc3cc(F)c(F)cc32)cc1`, the growth was 27.1% in the test with NCI-H23 lung; 47.6% with NCI-H226 lung; 4.87% (active) in the test with NCI-H322M lung; 23.1% with HOP-62 NSCLC; 22% in the test on NCI-H460 lung; -5.1% (active) with HOP-92 NSCLC. In addition, the growth in the test on NCI-H522 lung was 1.39% (active); in the test with A549/ATCC NSCLC it was 10.1%; in the test with 786-0 renal, -26.8% (active).
With `O=C(Cc1cccc(OC(F)(F)F)c1)Nc1ccc(CCCCc2nnc(NC(=O)Cc3ccccn3)s2)nn1`, the growth with NCI-H23 lung was 80.3%; in the test with NCI-H226 lung, 60.6%; in the test on NCI-H322M lung, 39.8%; in the test with HOP-62 NSCLC it was 74.5%; in the test on NCI-H460 lung, 74.2%; in the test on HOP-92 NSCLC it was -4.64% (active). Further, the figures for the growth in the test with NCI-H522 lung, in the test on A549/ATCC NSCLC and in the test with 786-0 renal were 44.3%, 43.2% and 46.3%, respectively.
On to `O=P(O)(O)OCC1OC(n2cnc3c(NCc4ccco4)ncnc32)C(O)C1O` (stereo not given), for which the growth was 18% in the test with NCI-H23 lung; 20.4% in the test with NCI-H226 lung; 28.3% in the test on NCI-H322M lung; 16% in the test with HOP-62 NSCLC; 12.6% with NCI-H460 lung; -7.22% (active) with HOP-92 NSCLC. Further, the growth is -32.7% (active) in the test with NCI-H522 lung, 7.15% (active) with A549/ATCC NSCLC and 10.5% in the test with 786-0 renal.
Consider `NC(N)=NS(=O)(=O)c1ccc(NC2=C(I)C(=O)c3ncccc3C2=O)cc1`, for which the growth was 89.9% with NCI-H23 lung; 86.7% in the test on NCI-H226 lung; 109% in the test with NCI-H322M lung; 111% in the test with HOP-62 NSCLC; 103% with NCI-H460 lung; 115% in the test with HOP-92 NSCLC. For the same compound, the figures for the growth in the test on NCI-H522 lung, in the test with A549/ATCC NSCLC and in the test with 786-0 renal were 81%, 106% and 110%, respectively.
On to `Cc1ccc2nc(/C(C#N)=C(/CCCO)NC(Cc3ccccc3)C(=O)OCc3ccccc3)[nH]c(=O)c2c1` (stereo not given), for which the growth in the test with NCI-H23 lung was 43%; with NCI-H226 lung it was 103%; with NCI-H322M lung, 94.4%; with HOP-62 NSCLC it was 88.2%; with NCI-H460 lung, 110%; in the test on HOP-92 NSCLC, 108%. The results for the growth in the test with NCI-H522 lung, in the test on A549/ATCC NSCLC and in the test on 786-0 renal were 112%, 114% and 93.9%, respectively.
`CN(Cc1cc(Br)cc(Br)c1O)Cc1cc(Br)cc(Br)c1O`: the growth in the test on NCI-H23 lung is 36.9%; with NCI-H226 lung it was 52%; in the test on NCI-H322M lung, 26.4%; with HOP-62 NSCLC it was 30.9%; with NCI-H460 lung it was 19.1%; in the test with HOP-92 NSCLC it was 32.3%. Also, the growth with NCI-H522 lung is 3.36% (active); with A549/ATCC NSCLC it was 36.8%; in the test with 786-0 renal it was 39.9%.
In the case of `CCCCNC(=O)c1cc([N+](=O)[O-])cc(C2CCCCC2)c1O`, the growth is 8.28% (active) with NCI-H23 lung; 29.5% in the test with NCI-H226 lung; 55.3% in the test on NCI-H322M lung; 57.7% with HOP-62 NSCLC; 30% with NCI-H460 lung; -13.6% (active) in the test on HOP-92 NSCLC. Further, the growth in the test on NCI-H522 lung was 25.4%; with A549/ATCC NSCLC it was 32%; with 786-0 renal, 40.7%.
In the case of `COc1ccc(Oc2nc(Nc3ccc(N4CCOCC4)cc3)ncc2NC(=O)Nc2cc(OC)cc(OC)c2)cc1`, the growth was 33.2% in the test with NCI-H23 lung; 32.7% with NCI-H226 lung; 23.3% in the test on NCI-H322M lung; 48.2% in the test on HOP-62 NSCLC; -36.5% (active) in the test with NCI-H460 lung; -11.5% (active) in the test with HOP-92 NSCLC. The growth in the test with NCI-H522 lung was 4.69% (active); in the test on A549/ATCC NSCLC it was 2.22% (active); in the test with 786-0 renal it was 22.5%.
